Results reported in PubChem BioAssay AID2751 (The Scripps Research Institute Molecular Screening Center, 2010).
Out of some 320,000 compounds screened, about 2,200 (0.69%) were called active. Rule as the data show it: active = inhibition above about 43%; inactive = the rest. Shown is part of a subset that was picked to be rich in actives.

Each molecule was assayed against Prolyl endopeptidase-like (Homo sapiens) (UniProt Q4J6C6) (assay: PREPL enzyme inhibitors, primary screen, biochemical, fluorescence polarization (AID 2751;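 also: 0% = enzyme with DMSO and 100% = wells lacking enzyme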)). Conditions: recombinant PREPL, fluorescence polarization activity-based probe; at 5.96 µM; active compounds read high.
Sequence of Prolyl endopeptidase-like (Homo sapiens) (Q4J6C6 whole entry, looked up): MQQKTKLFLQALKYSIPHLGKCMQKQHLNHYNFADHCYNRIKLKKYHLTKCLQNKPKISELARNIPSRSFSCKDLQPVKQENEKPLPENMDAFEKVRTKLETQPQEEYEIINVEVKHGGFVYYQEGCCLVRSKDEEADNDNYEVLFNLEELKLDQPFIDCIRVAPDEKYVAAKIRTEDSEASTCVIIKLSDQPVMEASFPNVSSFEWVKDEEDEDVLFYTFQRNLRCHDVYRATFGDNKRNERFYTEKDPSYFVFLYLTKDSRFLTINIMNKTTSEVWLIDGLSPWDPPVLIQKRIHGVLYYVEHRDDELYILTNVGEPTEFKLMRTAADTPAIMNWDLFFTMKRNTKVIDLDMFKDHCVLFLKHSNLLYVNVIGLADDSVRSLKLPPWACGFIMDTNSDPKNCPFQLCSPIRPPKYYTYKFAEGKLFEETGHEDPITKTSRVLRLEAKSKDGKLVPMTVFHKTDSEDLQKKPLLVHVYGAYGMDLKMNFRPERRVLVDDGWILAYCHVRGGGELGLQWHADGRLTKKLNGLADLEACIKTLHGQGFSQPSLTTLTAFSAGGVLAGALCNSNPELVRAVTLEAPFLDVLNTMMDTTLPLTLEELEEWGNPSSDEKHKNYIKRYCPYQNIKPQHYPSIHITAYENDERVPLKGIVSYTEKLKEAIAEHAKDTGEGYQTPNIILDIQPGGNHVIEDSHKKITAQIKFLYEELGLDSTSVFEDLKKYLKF
With `CC(NC(=O)COC(=O)Cn1cc(C(F)(F)F)ccc1=O)c1ccccc1` (stereo not drawn) the inhibition was 4.36% (inactive). For `Cc1ccccc1OCC(=O)Nc1ccc(N2CCN(C(=O)C(C)C)CC2)c(Cl)c1`, the inhibition was 49.4% (active). In the case of `CC1=CC(C)(C)NC(=S)N1c1ccccc1`, the inhibition is reported as 0.44% (inactive). With `Cc1cccc2nc(CNc3ccc(F)cc3)cn12` the inhibition was -2.47% (inactive). In the case of `Cc1cc(C(=O)NCCc2ccc(Cl)cc2)c(C)o1`, the inhibition is reported as 6.11% (inactive). In the case of `CCCC(C(=O)NCc1ccco1)N(C(=O)CNS(=O)(=O)c1ccccc1)C1CCCC1` (stereo not drawn), the inhibition is reported as -3.85% (inactive). For `CC(C)Cc1nc(N2CCOCC2)c(C#N)c2c1CCC2`, the inhibition was 2.59% (inactive). `COc1ccc(CNc2ncnc3ccccc23)cc1` was tested, and the inhibition was -16.5% (inactive). In the case of `CC1CCC2(CC1)NC(=O)N(CC(=O)c1ccc3c(c1)OCO3)C2=O` (stereo not drawn), the inhibition is reported as 11.2% (inactive). With `C=CCN1C(=O)C(Cc2ccc(OCC)cc2)SC1=Nc1ccc(C(=O)O)cc1` (stereo not drawn) the inhibition was -7.27% (inactive). `c1ccc2c(NCC3CCCO3)nc(-c3ccncc3)nc2c1` (stereo not drawn) was tested, and the inhibition was 5.66% (inactive). With `CCC(=O)N1CCN(c2ccccc2NC(=O)COc2cccc(C)c2C)CC1` the inhibition was 12.6% (inactive). For `O=C(C1CCCN(S(=O)(=O)c2ccc([N+](=O)[O-])cc2)C1)N1CCCCC1` (stereo not drawn), the inhibition was 3.89% (inactive). For `CCC(=C/c1sc2ccc3ccccc3c2[n+]1C)/C=C1\Sc2ccc3ccccc3c2N1C`, the inhibition was 90.7% (active). For `COc1ccc2cc(C(=O)C3CCCN(C(=O)c4sc(C)nc4C)C3)ccc2c1` (stereo not drawn), the inhibition was 47.9% (active). With `CCn1nc(C(=O)NNS(=O)(=O)c2cc(/C=C/C(=O)O)cc(OC)c2OC)c2ccccc2c1=O` the inhibition was 1.44% (inactive). `CCN1C(=O)/C(=C\N2CCOCC2)SC1=S` was tested, and the inhibition was -9.93% (inactive). `CN=C1SC(CC(=O)Nc2ccc(C(=O)O)cc2)C(=O)N1C` (stereo not drawn) was tested, and the inhibition was 1.69% (inactive). `O=C(Cn1cnc2ccccc2c1=O)NNC(=O)c1ccccc1F` was tested, and the inhibition was 9.97% (inactive). For `COP1(=O)C[C@@H](O)[C@@H](O)[C@@H](COCc2ccccc2)O1` (stereo partly drawn), the inhibition was -5.04% (inactive). With `CCc1cc(=O)oc2cc(C)cc(OCC(=O)N3CCC[C@@H]3C(=O)O)c12` the inhibition was -4.62% (inactive). For `CCN(C[C@H]1N[C@@](CC)(C(=O)OC)[C@H]2C(=O)N(Cc3ccccc3)C(=O)[C@@H]12)S(=O)(=O)c1ccccc1`, the inhibition was 16.9% (inactive). `Cn1c(CC2Sc3ccccc3NC2=O)nnc1SCC(=O)c1ccc(Cl)cc1` (stereo not drawn) was tested, and the inhibition was -2.92% (inactive). With `O=C(CNC(=O)c1ccc(F)cc1)c1ccccc1` the inhibition was -2.4% (inactive). For `CCN1C(=O)/C(=C\N2CCN(c3ccccc3)CC2)SC1=S`, the inhibition was 49.4% (active). With `CC(OC(=O)/C=C/c1ccccc1)C(=O)NC1CCCCC1C` (stereo not drawn) the inhibition was -7.55% (inactive). `CN(C(=O)CC1C(=O)NCCN1Cc1ccc2ccccc2c1)C1CCOCC1` (stereo not drawn) was tested, and the inhibition was 15.8% (inactive). In the case of `O=C(Nc1cccc(S(=O)(=O)N2CCOCC2)c1)C12CC3CC(CC(C3)C1)C2`, the inhibition is reported as 12.3% (inactive). In the case of `CCOc1ccc2nc(N3CCCN(C(=O)Nc4ccccc4C)CC3)c(C#N)cc2c1`, the inhibition is reported as 43.6% (active). For `CN(CC(=O)Nc1ccc(Cl)c(C(F)(F)F)c1)C(=O)CCC(=O)c1ccccc1`, the inhibition was 1.31% (inactive). `O=C(OCC1OC(Oc2ccc(O)cc2)C(O)C(O)C1O)c1ccccc1` (stereo not drawn) was tested, and the inhibition was 9.62% (inactive). `CC(Sc1nc2c([nH]c3ccccc32)c(=O)n1C)c1ccccc1` (stereo not drawn) was tested, and the inhibition was -0.13% (inactive). `C=Cn1cc[n+](CC(=O)c2ccc(OC)c(OC)c2)c1` was tested, and the inhibition was 19.9% (inactive). With `CCC(=O)Nc1ccc(C(=O)N2CCN(C(=O)c3ccco3)CC2)cc1` the inhibition was -4% (inactive). For `Cc1ccc(Nc2ccccc2N)cc1`, the inhibition was 47.5% (active). For `COc1ccccc1OCC(=O)Nc1c2c(nn1-c1ccc(F)cc1)CS(=O)(=O)C2`, the inhibition was -4.94% (inactive). `COc1ccc2cc1Oc1ccc(cc1)C[C@H]1c3cc(c(OC)cc3CCN1C)Oc1c(O)c(OC)cc3c1[C@H](C2)N(C)CC3` was tested, and the inhibition was 59% (active). `C=C(C)CNC(=S)N/N=C/c1ccccc1OCC(=O)O` was tested, and the inhibition was -3.72% (inactive). In the case of `C=CCOc1ccc(/C=C/C(=O)OCC(=O)NC(C)c2ccc(F)cc2)cc1` (stereo not drawn), the inhibition is reported as 5.51% (inactive). With `Cc1ccccc1NC(=O)C1CCCN(C(=O)NCc2ccccc2)C1` (stereo not drawn) the inhibition was 10.1% (inactive). `CCCCN(C(=O)c1ccc(C)o1)c1c(N)n(CCCC)c(=O)[nH]c1=O` was tested, and the inhibition was -0.55% (inactive). With `Cc1ccc(CN(CC(=O)NCC2CCCO2)S(=O)(=O)c2ccc(C)cc2)cc1` (stereo not drawn) the inhibition was -1.14% (inactive). For `CN1C(=O)c2cccc3c(N)ccc(c23)C1=O`, the inhibition was 14.4% (inactive). For `COC(CNC(=O)Cn1ncc2ccsc2c1=O)OC`, the inhibition was 6.98% (inactive). `CCN1CC(CN(C)Cc2nc(-c3ccc(Cl)cc3)no2)CC1=O` (stereo not drawn) was tested, and the inhibition was 18.3% (inactive). For `Oc1ccccc1-c1cc(-c2ccc(Cl)cc2)n[nH]1`, the inhibition was -35.8% (inactive). `COc1c(O)ccc2c1CN1CCc3cc4c(cc3C1C2)OCO4` (stereo not drawn) was tested, and the inhibition was 16.4% (inactive). For `COc1ccc(/C(O)=C2/C(=O)C(=O)N(CC3CCCO3)C2c2ccc(OC)c(OC)c2)cc1` (stereo not drawn), the inhibition was 1.2% (inactive). `Cc1cc(-c2nnc(SCC(=O)Nc3ccc(F)cc3)n2N)n[nH]1` was tested, and the inhibition was -0.73% (inactive). In the case of `O=S(=O)(NCC1CC1)c1ccc(F)c(Cl)c1`, the inhibition is reported as -5.91% (inactive). `CN(NS(=O)(=O)c1cccs1)c1ncc(C(F)(F)F)cc1Cl` was tested, and the inhibition was -0.65% (inactive). With `COc1ccc(OC)c(CN2CCN(C(=O)CNC(=O)c3cc(C)cc(C)c3)CC2)c1` the inhibition was 5.26% (inactive). `C#CCOCCOCCOCCNc1nc(N2CCN(C(=O)CCCCCCCCCCNC(=O)[C@H]([C@@H](C)CC)n3cc(CCCCN=C(N)N)nn3)CC2)nc(N2CCN(C(=O)CCCCCCCCCCNC(=O)[C@H](CO)n3cc(CCCSC)nn3)CC2)n1` was tested, and the inhibition was 29.9% (inactive). For `OC(COc1ccc(F)cc1Cl)CN1CCc2ccccc2C1` (stereo not drawn), the inhibition was 3.81% (inactive). For `CCNc1c(NS(=O)(=O)c2ccc(C3CCCCC3)cc2)c(=O)oc2ccccc12`, the inhibition was 10.3% (inactive). `CCCc1cc(=S)n2c([nH]c3ccccc32)c1C#N` was tested, and the inhibition was 16% (inactive). `O=C(CCN1C(=O)COc2ccccc21)NCCCN1CCN(c2ccc(F)cc2)CC1` was tested, and the inhibition was 35.5% (inactive). For `CC1CCN(C2=NC(=O)/C(=C/c3ccc(O)cc3)S2)CC1`, the inhibition was 12.1% (inactive). For `CC(=O)c1cc(NC(=O)c2ccccc2)c(=O)oc1/C=C/N(C)C`, the inhibition was 0.73% (inactive). With `COc1ccccc1-c1n[nH]c2c1[C@H](C)CC[C@H]2C(C)C` the inhibition was -22.4% (inactive). With `Nc1c(C(=O)c2cccs2)sc2nsc(SCCN3CCCCC3)c12` the inhibition was 48.1% (active). `N#C/C(=C/c1ccc(N2CCOCC2)o1)C(=O)N1CCOCC1` was tested, and the inhibition was 7.19% (inactive). With `Cn1c(CCN2CCCCCC2)nc2cc(NC(=O)Nc3ccccc3)ccc21` the inhibition was 53% (active). `COc1cc(NC(=O)COC(=O)CSc2ccc3ccccc3c2)c(C)cc1[N+](=O)[O-]` was tested, and the inhibition was 26.5% (inactive). For `O=C(NN=Cc1ccc(N2CCOCC2)cc1)c1cc2ccccc2cc1O`, the inhibition was 19.7% (inactive). `C=C1C2C[C@H](O)C(C)(C)[C@@]2(O)[C@H](O)C[C@]23C[C@@](C)(O)[C@H](CC[C@H]12)[C@H]3O` (stereo partly drawn) was tested, and the inhibition was -4.1% (inactive). With `CN(C)c1nccc(NCc2ccccc2)c1C#N` the inhibition was 3.08% (inactive). `C[C@H](NC(=O)c1ccccc1)C(=O)OCC(=O)c1c[nH]c2ccccc12` was tested, and the inhibition was -2.69% (inactive). In the case of `CS(=O)(=O)N(CC(=O)N1CCOCC1)c1cccc(Cl)c1Cl`, the inhibition is reported as 1.45% (inactive). `CCCC(CCC(=O)OC)(C(=O)OCC)c1csc(N)n1` (stereo not drawn) was tested, and the inhibition was 2.3% (inactive). For `Cc1ccc(OCC(=O)Nc2ccc(N3CCN(C(=O)c4ccco4)CC3)cc2)c(C)c1`, the inhibition was 55% (active). In the case of `O=C(O)CSCc1ccc(C(=O)O)o1`, the inhibition is reported as 7.09% (inactive). `CCOc1ccccc1C1CC(c2ccc(Cl)cc2)Nc2nc(N)nn21` (stereo not drawn) was tested, and the inhibition was 24.3% (inactive). For `O=C(Nc1ccc(F)cc1)N1CCN(c2ccc(F)cc2)CC1`, the inhibition was 15.1% (inactive). For `O=C(OCC(=O)N1CCc2ccccc21)c1ccc([N+](=O)[O-])cc1`, the inhibition was 18% (inactive). `Cc1ccccc1OCC(=O)Nc1ccc2c(c1)ncn2C` was tested, and the inhibition was 8.18% (inactive). `CC(C)c1ccc(S(=O)(=O)N2CCN(C(C)C(=O)NC3CCCC3)CC2)cc1` (stereo not drawn) was tested, and the inhibition was 5.61% (inactive). In the case of `CN(C)c1ccc(C(CNC(=O)c2ccc(F)cc2)c2c[nH]c3ccccc23)cc1` (stereo not drawn), the inhibition is reported as 55.9% (active). For `Cc1nc([N+](=O)[O-])nn1C12CC3CC(CC(Br)(C3)C1)C2`, the inhibition was 45.5% (active). In the case of `Cc1ccc(NS(=O)(=O)c2ccc(N/N=C/c3ccccc3OCC(=O)O)c([N+](=O)[O-])c2)c(C)c1`, the inhibition is reported as 49.9% (active). With `O=C(OCC1O[C@@H](OC(=O)c2cc(O)c(O)c(O)c2)[C@@H](OC(=O)c2cc(O)c(O)c(O)c2)[C@@H](OC(=O)c2cc(O)c(O)c(O)c2)[C@@H]1OC(=O)c1cc(O)c(O)c(O)c1)c1cc(O)c(O)c(O)c1` (stereo partly drawn) the inhibition was 87.5% (active). For `O=C(N/N=C/c1cccnc1)c1cc2ccccc2cc1O`, the inhibition was 63.4% (active). In the case of `Cc1ccc(C)c(NC(=O)C2Cc3ccccc3CN2C(=O)OCc2ccccc2)c1` (stereo not drawn), the inhibition is reported as -31.7% (inactive). In the case of `CCC(CO)Oc1cc(NCc2ccccc2)c2ncn(C3CCCC3)c2c1` (stereo not drawn), the inhibition is reported as 43.8% (active). In the case of `CCc1ccc(/C=C2\SC(N3CCOCC3)=NC2=O)cc1`, the inhibition is reported as 19.1% (inactive). In the case of `COC(=O)[C@]1(CC(C)C)N[C@H](c2ccc(SC3CCCCC3)cc2)[C@@H]2C(=O)N(C)C(=O)[C@@H]21`, the inhibition is reported as 2.32% (inactive). With `Cc1cc(Nc2ccccc2)n(C(=O)c2ccc(N)cc2)n1` the inhibition was 32.7% (inactive). With `CCN(CC(=O)Nc1c(F)cccc1F)C(=O)c1cnc(C)cn1` the inhibition was 3.72% (inactive).
